# The full ranking holds about 2,900 compounds; the median of “IRF Lucia reporter activity, fold change vs agonist alone” is about 0.9, and the highest 2% start at about 2.8. The full list was thinned out, with the highest values kept by preference.
# Tests used:
# RAW-Dual [1] = assay: IRF Lucia reporter activity, fold change vs agonist alone; higher = enhanced IRF activity; conditions: agonist: MPLA (TLR4) […]
# Procedure, shortened: (§1)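 Supernatant from RAW-Dual macrophages was read after 20 hours for IRF by QuantiLuc luminescence and for NF-κB by QuantiBlue absorbance at 620 nm. The cells (50,000 cells/well in DMEM, 384-well plates, 37 °C, 5% CO2) had received 50 nL of library stock by pin tool and, 1 h later, a PRR agonist. Reporter activity is expressed relative to agonist-alone wells as fold change, and wells were flagged cytotoxic if IncuCyte confluency was under 70% of agonist controls in both mask sets.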
# RAW-Dual [2] = assay: IRF Lucia reporter activity, fold change vs agonist alone; cytotoxicity flag (confluency mask): not cytotoxic; higher = enhanced IRF activity
# Procedure, shortened: as §1
# RAW-Dual [3] = assay: IRF Lucia reporter activity, fold change vs agonist alone; cytotoxicity flag (confluency mask): cytotoxic (confluency <70% of control); higher = enhanced IRF activity
# Procedure, shortened: as §1
# [4] = library stock concentration (final ~1000-fold dilution): 10 mM, cytotoxicity flag (confluency mask): not cytotoxic
# [5] = agonist: 3'3'-cGAMP (STING) 10 ug/mL
compound,measurement,setting,value
COc1ccc(CCc2nc3cc(-c4c(C)noc4C)ccc3n2CC(C)N2CCOCC2)cc1Cl (configuration not stated),IRF Lucia reporter activity,RAW-Dual [1]; [4],0.203
COc1ccc(CCc2nc3cc(-c4c(C)noc4C)ccc3n2CC(C)N2CCOCC2)cc1Cl (configuration not stated) (library stock concentration (final ~1000-fold dilution): 10 mM),IRF Lucia reporter activity,RAW-Dual [2]; [5],0.452
same,IRF Lucia reporter activity,RAW-Dual [2]; agonist: LPS (TLR4) 0.1 ug/mL,0.421
Cc1cc(C)c(/C=C2\C(=O)Nc3ccccc32)[nH]1,IRF Lucia reporter activity,RAW-Dual [1]; [4],0.781
COC1=CC(c2cc3ccccc3[nH]2)=N/C1=C\c1[nH]c(C)cc1C.CS(=O)(=O)O,IRF Lucia reporter activity,RAW-Dual [1]; [4],5.45
COC1=CC(c2cc3ccccc3[nH]2)=N/C1=C\c1[nH]c(C)cc1C.CS(=O)(=O)O (library stock concentration (final ~1000-fold dilution): 10 mM),IRF Lucia reporter activity,RAW-Dual [2]; [5],0.38
same,IRF Lucia reporter activity,RAW-Dual [2]; agonist: LPS (TLR4) 0.1 ug/mL,3.87
Cc1cc(C)c(/C=C2\C(=O)Nc3ccccc32)[nH]1 (library stock concentration (final ~1000-fold dilution): 10 mM),IRF Lucia reporter activity,RAW-Dual [2]; [5],0.77
same,IRF Lucia reporter activity,RAW-Dual [2]; agonist: LPS (TLR4) 0.1 ug/mL,0.578
O=C(c1cc(-c2cc3c(cc2C(=O)N2Cc4ccccc4CC2CN2CCOCC2)OCO3)n2c1CCCC2)N(c1ccccc1)c1ccc(O)cc1 (configuration not stated) (library stock concentration (final ~1000-fold dilution): 10 mM),IRF Lucia reporter activity,RAW-Dual [2]; [5],0.268
same,IRF Lucia reporter activity,RAW-Dual [2]; agonist: LPS (TLR4) 0.1 ug/mL,0.935
Oc1cc(O)c2c(c1)OC(c1ccc(O)c(O)c1)C(O)[C@H]2c1c(O)cc(O)c2c1OC(c1ccc(O)c(O)c1)C(O)C2 (some centres not stated) (library stock concentration (final ~1000-fold dilution): 10 mM),IRF Lucia reporter activity,RAW-Dual [2]; [5],0.867
same,IRF Lucia reporter activity,RAW-Dual [2]; agonist: LPS (TLR4) 0.1 ug/mL,1.27
COc1ncc(-c2cc(-c3ncc(CN4CC(C)OC(C)C4)o3)c3cn[nH]c3c2)cc1NS(C)(=O)=O (configuration not stated) (library stock concentration (final ~1000-fold dilution): 10 mM),IRF Lucia reporter activity,RAW-Dual [3]; [5],0.865
same,IRF Lucia reporter activity,RAW-Dual [3]; agonist: LPS (TLR4) 0.1 ug/mL,4.5
CC(C)N1CCN(Cc2cnc(-c3cc(-c4cccc5[nH]ccc45)cc4[nH]ncc34)o2)CC1 (library stock concentration (final ~1000-fold dilution): 10 mM),IRF Lucia reporter activity,RAW-Dual [2]; [5],0.609
same,IRF Lucia reporter activity,RAW-Dual [2]; agonist: LPS (TLR4) 0.1 ug/mL,1.42
CN1CCN(C(=O)c2ccc(-c3ccc4c(C=O)c(O)ccc4c3)s2)CC1 (library stock concentration (final ~1000-fold dilution): 10 mM),IRF Lucia reporter activity,RAW-Dual [2]; [5],0.228
same,IRF Lucia reporter activity,RAW-Dual [2]; agonist: LPS (TLR4) 0.1 ug/mL,0.45
Cc1cnc(Nc2ccc(F)cc2Cl)nc1-c1c[nH]c(C(=O)NC(CO)c2cccc(Cl)c2)c1 (configuration not stated) (library stock concentration (final ~1000-fold dilution): 10 mM),IRF Lucia reporter activity,RAW-Dual [2]; [5],0.474
same,IRF Lucia reporter activity,RAW-Dual [2]; agonist: LPS (TLR4) 0.1 ug/mL,1.16
CN1CCc2c(c3ccccc3n2Cc2ccc(C(=O)NO)cc2)C1.Cl,IRF Lucia reporter activity,RAW-Dual [1]; [4],5.65
CN1CCc2c(c3ccccc3n2Cc2ccc(C(=O)NO)cc2)C1.Cl (library stock concentration (final ~1000-fold dilution): 10 mM),IRF Lucia reporter activity,RAW-Dual [2]; [5],1.18
same,IRF Lucia reporter activity,RAW-Dual [2]; agonist: LPS (TLR4) 0.1 ug/mL,4.79
CN1CCc2c(c3ccccc3n2Cc2ccccc2)C1.CN1CCc2c(c3ccccc3n2Cc2ccccc2)C1.O=S(=O)(O)c1cccc2c(S(=O)(=O)O)cccc12,IRF Lucia reporter activity,"RAW-Dual [1]; library stock concentration (final ~1000-fold dilution): 2 mM, cytotoxicity flag (confluency mask): not cytotoxic",1.25
CN1CCc2c(c3ccccc3n2Cc2ccc(C(=O)NO)cc2)C1 (library stock concentration (final ~1000-fold dilution): 10 mM),IRF Lucia reporter activity,RAW-Dual [2]; [5],0.943
same,IRF Lucia reporter activity,RAW-Dual [2]; agonist: LPS (TLR4) 0.1 ug/mL,1.19
CN1CCc2c(c3ccccc3n2Cc2ccccc2)C1.CN1CCc2c(c3ccccc3n2Cc2ccccc2)C1.O=S(=O)(O)c1cccc2c(S(=O)(=O)O)cccc12 (library stock concentration (final ~1000-fold dilution): 2 mM),IRF Lucia reporter activity,RAW-Dual [2]; [5],1.04
same,IRF Lucia reporter activity,RAW-Dual [2]; agonist: LPS (TLR4) 0.1 ug/mL,1
COc1ccc(CC(=O)Nc2nc3c(s2)CCc2ccccc2-3)cc1OC (library stock concentration (final ~1000-fold dilution): 10 mM),IRF Lucia reporter activity,RAW-Dual [2]; [5],0.989
same,IRF Lucia reporter activity,RAW-Dual [2]; agonist: LPS (TLR4) 0.1 ug/mL,0.961
COc1cccc(C=NCCN=Cc2cccc(OC)c2[O-])c1[O-].[Cl-].[Mn+2],IRF Lucia reporter activity,RAW-Dual [1]; [4],0.946
COc1cccc(C=NCCN=Cc2cccc(OC)c2[O-])c1[O-].[Cl-].[Mn+2] (library stock concentration (final ~1000-fold dilution): 10 mM),IRF Lucia reporter activity,RAW-Dual [2]; [5],1.06
same,IRF Lucia reporter activity,RAW-Dual [2]; agonist: LPS (TLR4) 0.1 ug/mL,0.762
Cc1nc(Nc2cnn(C3CCNCC3)c2)nc2c1N(C)C(=O)c1cc3ccccc3cc1N2C,IRF Lucia reporter activity,"RAW-Dual [1]; library stock concentration (final ~1000-fold dilution): 10 mM, cytotoxicity flag (confluency mask): cytotoxic (confluency <70% of control)",3.71
CCOc1cc(N2CCC(O)CC2)ccc1Nc1ncc2c(n1)N(C)c1ccccc1C(=O)N2C,IRF Lucia reporter activity,RAW-Dual [1]; [4],0.32
CN1c2ccccc2C(=O)Nc2cnc(Nc3ccc(N4CCC(O)CC4)cc3)nc21 (library stock concentration (final ~1000-fold dilution): 10 mM),IRF Lucia reporter activity,RAW-Dual [2]; [5],0.137
same,IRF Lucia reporter activity,RAW-Dual [2]; agonist: LPS (TLR4) 0.1 ug/mL,0.438
Cc1nc(Nc2cnn(C3CCNCC3)c2)nc2c1N(C)C(=O)c1cc3ccccc3cc1N2C (library stock concentration (final ~1000-fold dilution): 10 mM),IRF Lucia reporter activity,RAW-Dual [3]; [5],1.96
same,IRF Lucia reporter activity,RAW-Dual [3]; agonist: LPS (TLR4) 0.1 ug/mL,3.05
CCOc1cc(N2CCC(O)CC2)ccc1Nc1ncc2c(n1)N(C)c1ccccc1C(=O)N2C (library stock concentration (final ~1000-fold dilution): 10 mM),IRF Lucia reporter activity,RAW-Dual [2]; [5],0.518
same,IRF Lucia reporter activity,RAW-Dual [2]; agonist: LPS (TLR4) 0.1 ug/mL,0.253
COc1cc(C(=O)O)ccc1NC(=O)C1NC(CC(C)(C)C)C(C#N)(c2ccc(Cl)cc2F)C1c1cccc(Cl)c1F (configuration not stated),IRF Lucia reporter activity,RAW-Dual [1]; [4],0.67
COc1cc(C(=O)O)ccc1NC(=O)C1NC(CC(C)(C)C)C(C#N)(c2ccc(Cl)cc2F)C1c1cccc(Cl)c1F (configuration not stated) (library stock concentration (final ~1000-fold dilution): 10 mM),IRF Lucia reporter activity,RAW-Dual [2]; [5],0.62
same,IRF Lucia reporter activity,RAW-Dual [2]; agonist: LPS (TLR4) 0.1 ug/mL,0.186
CC(C)(C)CC1NC(C(=O)NC2CCC(O)CC2)C(c2cccc(Cl)c2F)C12C(=O)Nc1cc(Cl)ccc12 (configuration not stated) (library stock concentration (final ~1000-fold dilution): 10 mM),IRF Lucia reporter activity,RAW-Dual [3]; [5],0.342
same,IRF Lucia reporter activity,RAW-Dual [3]; agonist: LPS (TLR4) 0.1 ug/mL,3.33
